# According to PubChem BioAssay AID2235 (The Scripps Research Institute Molecular Screening Center, 2010):
# About 2,800 (0.88%) of roughly 320,000 compounds were called active.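 The calls were made as follows: active = inhibition above the mean inhibition of all tested compounds plus 3 SD, computed separately for each screening campaign (cut at about 15% in these data); inactive = the rest.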 Many of the other results were omitted from the sample, so actives are more common in it than they were.
# Target: Serine/threonine-protein phosphatase PP1-alpha catalytic subunit (Homo sapiens) (UniProt P62136)
# Sequence (P62136 whole entry, looked up): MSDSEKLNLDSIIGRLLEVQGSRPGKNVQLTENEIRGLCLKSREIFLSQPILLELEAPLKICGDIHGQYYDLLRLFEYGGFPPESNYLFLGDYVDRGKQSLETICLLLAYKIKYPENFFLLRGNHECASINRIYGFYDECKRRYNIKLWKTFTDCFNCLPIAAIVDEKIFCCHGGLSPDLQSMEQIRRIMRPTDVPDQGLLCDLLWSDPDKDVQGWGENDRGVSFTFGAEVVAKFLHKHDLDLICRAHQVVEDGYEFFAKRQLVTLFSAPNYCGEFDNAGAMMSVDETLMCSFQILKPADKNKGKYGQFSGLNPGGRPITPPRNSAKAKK
# Assay: inhibition of human PP1 catalytic subunit – biochemical, fluorescence, OMFP substrate, single point, counter-screen for PP5 inhibitor project, primary screen (AID 2235)
# Details: purified PP1alpha, at 6.7 µM, hits give high values
row,Compound,inhibition
1,COc1ccc(/C=N/NC(=O)Nc2ccc3nsnc3c2)c(OC)c1,15.8% (active)
2,O=C(Nc1cccc(-c2nc3ccccc3[nH]2)c1)c1ccc(C(=O)Nc2cccc(-c3nc4ccccc4[nH]3)c2)cc1,18.9% (active)
3,COCCN(CCOC)S(=O)(=O)c1ccc(C(=O)Nc2nc3c(s2)CCc2ccccc2-3)cc1,22.6% (active)
4,CCNC(=O)NC(=O)C(C)OC(=O)c1cc(S(=O)(=O)N2CCCCCC2)ccc1OC (stereo not given),1.67% (inactive)
5,CC(C)(C)Nc1nc(-c2ccccn2)nc2ccccc12,18.4% (active)
6,CCOc1ccccc1N1CN(Cc2ccccc2)CNC1=S,-3.54% (inactive)
7,Cc1ccc(NC(=O)/C(=C/c2ccc([N+](=O)[O-])cc2)NC(=O)c2ccccc2)cc1,1.49% (inactive)
8,COc1ccc(/C=C/C(=O)OCC(=O)NCc2cccs2)cc1OC,-2.5% (inactive)
9,O=C(CC(c1ccccc1)c1cc(Cl)ccc1O)NCCN1CCOCC1 (stereo not given),-1.01% (inactive)
10,CCc1sc(C(=O)N2CCN(CC(=O)Nc3cccc(F)c3)CC2)cc1C,-1.08% (inactive)
11,COCCC(=O)N1CCC(Oc2ccc(C(=O)NCc3ccon3)cc2)CC1,-0.97% (inactive)
12,CCOc1ccc(C2/C(=C(/O)c3ccc4c(c3)CC(C)O4)C(=O)C(=O)N2CCCn2ccnc2)cc1 (stereo not given),9.12% (inactive)
13,CN1CCN(c2ccc(CNS(=O)(=O)c3cccc(F)c3)cc2)CC1,-3.01% (inactive)
14,COc1cc(C2C(C(=O)c3ccco3)=C(O)C(=O)N2c2cc(C)on2)ccc1OCc1ccccc1 (stereo not given),13.9% (inactive)
15,O=C(NCc1ccccn1)c1ccc2nc(-c3ccco3)c(-c3ccco3)nc2c1,31.1% (active)
16,Cc1cc(S(=O)(=O)NC2CCCC2)ccc1-n1cnnn1,3.65% (inactive)
17,Cc1cccc(COc2ccccc2/C=N/Nc2ccc([N+](=O)[O-])cc2)c1,6.78% (inactive)
18,Cc1ccc(NC(=O)CSc2nnc(-c3cnccn3)n2Cc2ccco2)cc1C,1.95% (inactive)
19,CCOc1ccc(S(=O)(=O)NCc2ccc3c(c2)OCO3)cc1C,1.37% (inactive)
20,COc1ccccc1NS(=O)(=O)N(C)C,6.89% (inactive)
21,COc1c(F)c(F)c(-c2csc(N)n2)c(F)c1F,-1.76% (inactive)
22,Cc1ccccc1-n1c(SCC(=O)Nc2cccc3ccccc23)nc(O)cc1=O,15.6% (active)
23,COc1ccc(N(CC(=O)N/N=C/c2cccc3c2OCCO3)S(=O)(=O)c2ccc(NC(C)=O)cc2)cc1,4.91% (inactive)
24,Cc1ccc(-c2cc(C(=O)N/N=C/C=C/c3ccco3)c3ccccc3n2)cc1C,20% (active)
25,Cn1c(Nc2cccc(Cl)c2)nc2ccccc21,-3.75% (inactive)
26,CCCC[C@H]1COCCS(=O)(=O)N1Cc1cccc(Cl)c1,-6.26% (inactive)
27,Cc1nc2cccnc2nc1C,2.22% (inactive)

row,Compound,inhibition
1,CCCc1nnc(NC(=O)CCC(=O)N2CCN(S(=O)(=O)c3ccc(OC)cc3)CC2)s1,-4.44% (inactive)
2,C#CCOCCOCCOCCNc1nc(N2CCN(C(=O)C([C@@H](C)CC)n3cc(C(N)COC(=O)C(F)(F)F)nn3)CC2)nc(N2CCN(C(=O)[C@H](CCCCN)n3cc(C(N)CC(C)C)nn3)CC2)n1 (stereo not given in full),8.45% (inactive)
3,CC(C)(C)NC(=O)Cn1c(SCC(=O)Nc2nccs2)nc2ccccc21,-0.87% (inactive)
4,O=C(O)CC(CC(=O)N1CCOCC1)c1ccccc1 (stereo not given),-2.86% (inactive)
5,O=C(CSc1ccccc1F)NC1CCS(=O)(=O)C1 (stereo not given),-3.59% (inactive)
6,O=C1C(=O)N(CC2COc3ccccc3O2)c2ccccc21 (stereo not given),18.4% (active)
7,CSc1ccc(/C=N\NC(=O)COc2ccc(Cl)cc2Br)cc1,45.6% (active)
8,Cc1nc(NC(=O)C2CCCCC2)sc1C,-0.06% (inactive)
9,Cc1ccc2cc(CCNC(=O)c3c(-c4ccccc4Cl)noc3C)c(=O)[nH]c2c1,57.5% (active)
10,CN(C(=O)CSc1nnc(-c2n[nH]c3ccccc23)o1)c1ccccc1,-3.45% (inactive)
11,Cc1cccc(N(Cc2ccccc2)C(=O)c2ccccc2F)c1,0.11% (inactive)
12,CCCNC(=O)c1ccc(N2CCC3(CC2)CC(c2ccc(Cl)cc2)=NO3)c([N+](=O)[O-])c1,-4.68% (inactive)
13,FC(F)(F)c1nc(-c2ccccc2)ncc1-c1nnnn1-c1ccccc1,0.75% (inactive)
14,C=CCNC(=O)CC12CC3CC(C1)CC(CC(=O)NCC=C)(C3)C2,-3.18% (inactive)
15,CC(C)c1nnc(NC(=O)CCC(=O)N2CCN(c3cccc(Cl)c3)CC2)s1,-3.62% (inactive)
16,c1ccc(C(c2ccccc2)N2CCN(Cc3nnnn3C3CCCCC3)CC2)cc1,1.36% (inactive)
17,COc1cc(NC(=O)CSc2nnc3ccc(-c4ccncc4)nn23)cc(OC)c1,-2.13% (inactive)
18,C#CCOCCOCCOCCNc1nc(N2CCN(C(=O)[C@H](C(C)C)n3cc(CCO)nn3)CC2)nc(N2CCN(C(=O)[C@H]([C@@H](C)CC)n3cc(CCCN=C(N)N)nn3)CC2)n1,0.22% (inactive)
19,CN(C)CCNC(=O)c1[nH]nc2c1CCc1ccccc1-2,-1.2% (inactive)
20,COC(=O)c1c(C)c(C)nc(N)c1C#N,-0.85% (inactive)
21,Cc1noc(/C=C/c2ccco2)c1S(=O)(=O)N1CCC(C(=O)N2CCc3ccccc32)CC1,15.4% (active)
22,CC1(C)O[C@@H]2[C@H](O1)[C@@H](CO)O[C@H]2n1c(N2CCCCC2)nc2c(N)ncnc21,-3.13% (inactive)
23,O=Cc1c(Cl)cccc1Cl,-3.41% (inactive)
24,O=S(=O)(NN=C1CCCCCCC1)c1ccc(Br)cc1,-0.57% (inactive)
25,O=C1/C(=C/c2cccs2)CCC1C1CCCC1 (stereo not given),-2.41% (inactive)
26,CCOc1cc(NC(=S)NCCCOC)c(OCC)cc1NC(=O)c1ccco1,-3.32% (inactive)
27,Cc1ccc(C)c(Cn2cnc3c(oc4ccccc43)c2=O)c1,1.24% (inactive)

row,Compound,inhibition
1,Cc1ncc(CO)c(/C=N/NC(=O)c2cccc(S(=O)(=O)N3CCCC3)c2)c1O,2.87% (inactive)
2,COc1ccc(-c2nc3c(s2)CCc2onc(-c4ccc(Br)cc4)c2-3)cc1,-1.07% (inactive)
3,Cc1ccc(-c2cc(C(=O)Nc3nn[nH]n3)c3ccccc3n2)c(C)c1,21.8% (active)
4,CCn1cc(CN2CCCC(CNS(=O)(=O)Cc3ccccc3)C2)cn1 (stereo not given),0.72% (inactive)
5,NS(=O)(=O)c1ccc(CCNC(=O)COC(=O)COc2cccc(C(F)(F)F)c2)cc1,-0.82% (inactive)
6,O=C(Cc1cccc2ccccc12)NNC(=O)Nc1ccc(Cl)cc1,-1.41% (inactive)
7,Cc1ccc(C)c(Cn2nnc3c(=O)[nH]c(C(=O)Nc4ccc(F)cc4)nc32)c1,46.5% (active)
8,Cc1onc(-c2ccccc2Cl)c1C(=O)NCCn1ccc2ccccc21,0.26% (inactive)
9,C=CCn1c(=NC(=O)c2cccs2)sc2cc(NC(C)=O)ccc21,14.5% (inactive)
10,CC(C)=CC(=O)Nc1nnc(-c2ccc(F)cc2)s1,-5.78% (inactive)
11,CC(C)(C)c1ccc(Oc2ccc(N)cc2)cc1,1.18% (inactive)
12,O=S(=O)(NCCc1ccccn1)c1cc(Cl)cc(Cl)c1O,-3.07% (inactive)
13,CCCCCCCCCCOC(=O)Cn1c(COc2ccc(C)cc2)[n+](C)c2ccccc21,44.7% (active)
14,CCOc1ccc(NC(=O)c2ccc(NC(=O)COC(=O)c3ccc(NC(=O)CC#N)cc3)cc2)cc1,75.8% (active)
15,CCS(=O)(=O)N1Cc2ccccc2CC1C(=O)Nc1nc2ccc(F)cc2s1 (stereo not given),3.36% (inactive)
16,Cc1nn(-c2ncc(C(F)(F)F)cc2Cl)c(=O)n1-c1ccccc1,-0.83% (inactive)
17,Cc1cc(N2C(=O)C(=O)/C(=C(/O)c3ccccc3)C2c2cccc(Br)c2)no1 (stereo not given),-4.18% (inactive)
18,CSc1ccccc1NC(=O)c1cc(C2CC2)on1,0.1% (inactive)
19,Cc1ccc(O)c(CNc2nc3ccccc3n2C)c1,-1.3% (inactive)
20,Clc1ccc2c(c1)C1=C(C(c3ccncc3)O2)C(c2ccc(Br)cc2)n2ncnc2N1 (stereo not given),20.3% (active)
21,Cc1ccc2nc(N(CCN(C)C)C(=O)C3=COCCO3)sc2c1,-4.21% (inactive)
22,CSC1=NCCN1C(=O)Cc1cccc2ccccc12,-1.43% (inactive)
23,CCCOc1ccc(C2C(C(=O)c3ccc(C)o3)=C(O)C(=O)N2CCCn2ccnc2)cc1 (stereo not given),33.5% (active)
24,CC1(C)CC(=O)C(N=Nc2ccc(S(=O)(=O)N3CCCCCC3)cc2)=C(O)C1,-0.81% (inactive)
25,COc1ccc(CNC(=O)C(c2ccc(O)cc2)N(Cc2ccco2)C(=O)c2snc(C(N)=O)c2N)cc1 (stereo not given),4.97% (inactive)
26,C#CCOCCOCCOCCNc1nc(N2CCN(C(=O)[C@H](CCCCN)n3cc([C@@H](N)C(C)CC)nn3)CC2)nc(N2CCN(C(=O)[C@H](Cc3ccc(O)cc3)n3cc([C@@H](N)C(C)CC)nn3)CC2)n1 (stereo not given in full),5.1% (inactive)
